Hits are enriched below; roughly 7.4% of the tested compounds scored in any of these assays.
NPR1 antag: antagonists of human natriuretic peptide receptor Npr1 | HEK293 hNpr1 GloSensor cGMP, ANP-stimulated luminescence | Potency, µM (titrated, usually from 46.3 µM), hits mostly inhibitors | 76,000 compounds, 1.6% hits | P16066; calls by dose curve; note: nearly all actives have a fitted effect of over 60% in size
Target sequence (P16066 whole entry, looked up): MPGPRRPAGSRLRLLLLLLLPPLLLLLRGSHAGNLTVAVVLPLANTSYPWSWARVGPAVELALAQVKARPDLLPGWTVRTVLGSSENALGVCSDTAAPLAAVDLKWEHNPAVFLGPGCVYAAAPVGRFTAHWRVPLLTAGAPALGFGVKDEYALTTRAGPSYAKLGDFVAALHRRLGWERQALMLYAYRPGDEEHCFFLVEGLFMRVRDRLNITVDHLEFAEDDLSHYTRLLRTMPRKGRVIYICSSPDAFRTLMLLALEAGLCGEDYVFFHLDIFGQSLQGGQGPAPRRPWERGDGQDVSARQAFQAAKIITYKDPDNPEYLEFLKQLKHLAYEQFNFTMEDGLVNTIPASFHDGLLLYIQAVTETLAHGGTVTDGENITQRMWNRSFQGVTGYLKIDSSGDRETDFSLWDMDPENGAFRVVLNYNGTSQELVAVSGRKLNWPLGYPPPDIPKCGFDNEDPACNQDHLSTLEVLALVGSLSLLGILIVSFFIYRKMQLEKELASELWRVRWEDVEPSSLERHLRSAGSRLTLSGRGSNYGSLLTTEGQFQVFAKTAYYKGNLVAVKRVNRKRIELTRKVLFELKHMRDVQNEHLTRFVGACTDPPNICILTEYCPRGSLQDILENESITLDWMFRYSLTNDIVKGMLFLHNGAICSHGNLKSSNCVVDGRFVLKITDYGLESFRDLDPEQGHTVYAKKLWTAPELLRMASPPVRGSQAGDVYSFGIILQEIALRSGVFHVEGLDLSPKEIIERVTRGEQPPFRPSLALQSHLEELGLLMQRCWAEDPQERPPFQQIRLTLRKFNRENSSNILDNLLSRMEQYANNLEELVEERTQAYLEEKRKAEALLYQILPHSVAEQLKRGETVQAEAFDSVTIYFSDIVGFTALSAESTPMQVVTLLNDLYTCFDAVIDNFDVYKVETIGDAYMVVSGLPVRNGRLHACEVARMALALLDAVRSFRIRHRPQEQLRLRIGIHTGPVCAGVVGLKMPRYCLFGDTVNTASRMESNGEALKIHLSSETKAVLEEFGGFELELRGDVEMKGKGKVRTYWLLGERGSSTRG
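HEK293 cells stably expressing human Npr1 and cGMP GloSensor pGS-40F, loaded 2 h with 2% GloSensor reagent, given compound 30 min at room temperature. Luminescence read before and 20 min after 0.1 nM hNppA.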
HEK293 viab: reduces viability of HEK-293 SNCA reporter cells; HEK-293-SNCA-luc viability, GF-AFC fluorescence, 24 h; Potency, µM (doses to about 57.1 µM), hits mostly cytotoxic; 150,000 compounds, 0.12% hits; note: nearly all actives have a fitted effect of over 30% in size
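HEK-293-SNCA-luc cells (1500/well) plated 24 h, then exposed 24 h to a dilution series; GF-AFC added 30 min at 37C, fluorescence 405/540 nm; normalised to medium-only and DMSO wells, Hill fit.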
3T3 cytotox: cytotoxic compounds in NIH 3T3 cells | 94,000 compounds, 4.3% hits | Potency, µM (doses to about 96.7 µM), usual class: inhibitors | NIH 3T3 viability, CellTiter-Glo ATP luminescence, 48-72 h; note: nearly all actives have a fitted effect of over 55% in size
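NIH 3T3 cells at 400 cells/well received 23 nL of compound by pintool and were incubated 48 or 72 h at 37 °C. Viability was read as ATP-coupled CellTiter-Glo luminescence.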
FLuc inh-1: blocks purified firefly luciferase enzyme activity; Potency, µM (titrated, usually from 115 µM), usual class: inhibitors; P08659; purified P. pyralis luciferase, luminescence, biochemical; AID 1347043; 76,000 compounds, 2.5% hits; note: nearly all actives have a fitted effect of over 65% in size
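Luminescence read by CCD imaging after purified firefly luciferase (10nM final) was added to substrate buffer holding 10uM D-luciferin and 10uM ATP, pH 7.5, pre-dosed with compound.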
HEK293 tox: HEK 293 cell cytotoxicity; 94,000 compounds, 6.6% hits; Potency, µM (series often up to 115 µM), usual class: inhibitors; HEK 293 viability, ATP luminescence (CellTiter-Glo), 48-72 h; note: nearly all actives have a fitted effect of over 60% in size
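Cells seeded first (HEK 293, 250 cells/well), then compound added by pintool. Incubation ran 48 or 72 hr at 37 degree Celsius. CellTiter-Glo was added and luminescence imaged after 10 min at room temperature.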
SNCA expr inhib: reduces expression of the alpha-synuclein gene; AID 1671194; Potency, µM (top dose mostly 57.2 µM), hits mostly inhibitors; 140,000 compounds, 0.17% hits; HEK-293 SNCA-luciferase knock-in, luminescence, 24 h; note: nearly all actives have a fitted effect of over 45% in size
FLuc SDR -ATP: stabilizes firefly luciferase without ATP | Purified FLuc-C-HiBiT, Nano-Glo HiBiT luminescence, no ATP | 1,300 compounds, 7.8% hits | Potency, µM (series often up to 32.7 µM), usual class: activators | AID 1963318 | shares compounds with FLuc inh-1; note: nearly all actives have a fitted effect of over 55% in size
FLuc SDR ATP: firefly luciferase binding stabilization, ATP added; shares compounds with FLuc inh-1; purified FLuc-C-HiBiT + ATP, HiBiT complementation luminescence; Potency, µM (top dose mostly 32.7 µM), usual class: activators; 1,300 compounds, 8.7% hits; AID 1963319;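 note: signal reports ligand binding via conformational change of the enzyme rather than luciferase catalysis; nearly all actives have a fitted effect of over 55% in size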
FLuc inh-2: blocks firefly luciferase enzymatic activity. 1,300 compounds, 42% hits. shares compounds with FLuc inh-1. Potency, µM (doses to about 32.7 µM), hits mostly inhibitors. purified FLuc-C-HiBiT enzyme, luciferin luminescence; note: nearly all actives have a fitted effect of over 70% in size
Large screens that a line does not name were inactive (follow-up assays come after a bar, where shown). Unless noted, calls come from the whole dose curve; as a rule, active = well fitted curve in the direction sought with a large enough effect; inconclusive = small, poorly fitted or top-dose-only effect, or another doubt; inactive = no such curve, though single readings can be large; an effect the other way counts as inactive or inconclusive.

O=C(NC1CCN(C(=O)c2ccc(-c3cncnc3)cc2)CC1)c1ccc(Cl)cc1	3T3 cytotox inconclusive, HEK293 tox inconclusive (no result: NPR1 antag, FLuc inh-1)
COc1ccccc1-c1[nH]nc2ncc(C(=O)N3CCNC(=O)C3)nc12	3T3 cytotox inconclusive
O=C(NC1CCCN(c2ccnc3ccnn23)C1)c1cccc(Cl)c1 (stereo not given)	3T3 cytotox inconclusive, HEK293 tox inconclusive (no result: NPR1 antag, FLuc inh-1)
O=C(c1ccc(C(F)(F)F)cc1)N1CCC(C(=O)N2CCCC(c3nc4ncccc4[nH]3)C2)CC1 (stereo not given)	HEK293 tox inconclusive (no result: NPR1 antag, FLuc inh-1)
CCCc1ccc2oc(C(=O)NCCc3nncn3CC)c(C)c2c1	3T3 cytotox inconclusive, FLuc inh-1 3.55µM, HEK293 tox inconclusive | FLuc SDR -ATP inactive | FLuc SDR ATP inactive | FLuc inh-2 inconclusive
Cc1ccc(CC(=O)N2c3ccccc3CC2c2nnc(C3CCOCC3)o2)cc1 (stereo not given)	3T3 cytotox inconclusive
O=C(c1cc(C(F)(F)F)[nH]n1)N1CC[C@@H](c2ccc(F)cc2)[C@H](O)C1	HEK293 tox inconclusive
O=C(O)C[C@@H]1CCN(S(=O)(=O)c2ccc(F)cc2)C[C@@H]1CC1=NCCc2cc(F)ccc21	none
O=C(Nc1ccccc1)c1nc2c(o1)CCN(Cc1ccccc1)CC2	NPR1 antag 13µM, 3T3 cytotox inconclusive, FLuc inh-1 1µM, HEK293 tox inconclusive | FLuc SDR -ATP inactive | FLuc SDR ATP inconclusive | FLuc inh-2 4.5µM
O=C(NC1CCCCC1)C1(CCO)CC12CCOCC2 (stereo not given)	none (no result: NPR1 antag, FLuc inh-1)
Cn1ccc2c(C(=O)NCCc3cnc[nH]3)nc(-c3ccccc3)cc21	3T3 cytotox inconclusive, FLuc inh-1 inconclusive, HEK293 tox inconclusive
COc1ccc(-c2noc(-c3cccn3CC(=O)N(C)c3ccccc3)n2)cc1F	none
O=C(Nc1cccnc1)c1cc(-c2ccc(Cl)cc2)on1	none (no result: NPR1 antag, 3T3 cytotox, FLuc inh-1, HEK293 tox) | FLuc SDR -ATP inactive | FLuc SDR ATP inactive | FLuc inh-2 inconclusive
COc1cccc(Nc2ccc3nnc(-c4cc(OC)ccn4)n3n2)c1	NPR1 antag inconclusive, 3T3 cytotox inconclusive, FLuc inh-1 inconclusive, HEK293 tox inconclusive
O=C(C1CCCN([S+](=O)([O-])c2cccc(C(F)(F)F)c2)C1)N1CCC(N2CCOC2=O)CC1 (stereo not given)	HEK293 tox inconclusive (no result: NPR1 antag, FLuc inh-1)
Cc1cccc(NC(=O)c2cc(-c3ccc4c(c3)OCCO4)on2)c1	SNCA expr inhib inconclusive (no result: NPR1 antag, 3T3 cytotox, FLuc inh-1, HEK293 tox) | FLuc SDR -ATP 5µM | FLuc SDR ATP inconclusive | FLuc inh-2 0.44µM
COCCCn1c(=O)c(C(=O)N2CCN(C(=O)C3CCCC3)CC2)nc2cccnc21	none (no result: NPR1 antag, FLuc inh-1)
Cc1ccc(C(=O)Nc2cccc(C(=O)O)c2)cc1S(=O)(=O)N1CCCC1	none (no result: NPR1 antag, 3T3 cytotox, FLuc inh-1, HEK293 tox) | FLuc SDR -ATP inconclusive | FLuc SDR ATP 0.078µM | FLuc inh-2 0.088µM
CC(C)NC(=O)N1CCC(C(=O)N2CCCC(c3nc4ncccc4[nH]3)C2)CC1 (stereo not given)	none (no result: NPR1 antag, FLuc inh-1)
COc1ccccc1NC(=O)c1ccc(COc2ccc(C)c(C)c2)o1	none (no result: NPR1 antag, 3T3 cytotox, FLuc inh-1, HEK293 tox)
COC(=O)CCNC(=O)C1c2ccccc2C(=O)N(C2CCCCC2)C12CCCCC2 (stereo not given)	HEK293 viab inconclusive, HEK293 tox inconclusive
COc1ccccc1CN1CCc2nc(C(=O)Nc3ccccc3)oc2CC1	NPR1 antag inconclusive, 3T3 cytotox inconclusive, FLuc inh-1 4.5µM, HEK293 tox inconclusive | FLuc SDR -ATP inactive | FLuc SDR ATP inactive | FLuc inh-2 inconclusive
CS(=O)(=O)NCCc1ccc(CC2CCN(C(=O)COc3ccc(F)cc3)CC2)cc1	3T3 cytotox inconclusive, HEK293 tox inconclusive, SNCA expr inhib inconclusive (no result: NPR1 antag, FLuc inh-1)
O=C(O)C1(Cc2ccccc2F)CCCN(c2ncccn2)C1 (stereo not given)	HEK293 tox inconclusive
CN1CCN(C(=O)c2ccc3nnc(C4CCCC4)n3c2)CC1	none (no result: NPR1 antag, FLuc inh-1)
O=C(Nc1ccccc1)c1nc2c(o1)CCN(CC1CC1)CC2	FLuc inh-1 2.2µM, HEK293 tox inconclusive | FLuc SDR -ATP inactive | FLuc SDR ATP inactive | FLuc inh-2 inconclusive
CCOCC1(C)COc2ccc(C(=O)Nc3ccc(Cl)cc3)cc2N1 (stereo not given)	NPR1 antag 31.6µM, 3T3 cytotox 44.7µM, FLuc inh-1 11.2µM, HEK293 tox 39.8µM | FLuc SDR -ATP inactive | FLuc SDR ATP inactive | FLuc inh-2 inconclusive
CCN1CCC(OCCCNC(=O)c2ccc(CC3CCN(C(C)=O)CC3)cc2)CC1	HEK293 viab inconclusive, 3T3 cytotox inconclusive, HEK293 tox inconclusive (no result: NPR1 antag, FLuc inh-1)
Cc1noc(C)c1CN1CCc2nc(C(=O)NCc3ccccc3)oc2CC1	HEK293 tox inconclusive

Assay outcomes from PubChem.
